Compound activity (PubChem)
Rab9 promoter act = qHTS Assay for Rab9 Promoter Activators. Huh7 Rab9 promoter-luciferase reporter, luminescence, 24 h. Potency, µM (titrated, usually from 9.22 µM), usual class: activators. hit rate 2.8% among 320,000. AID 485297, 2010; further: nearly all actives have a fitted effect of over 60% in size
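Steps: seed 1500 Huh7 Rab9-luc cells per well, rest 2 h at 37 °C; add compound in DMSO; incubate 24 h; add luciferase reagent, 10 min ambient; read luminescence.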
NPC1 prom act = qHTS Assay for NPC1 Promoter Activators; Huh7 NPC1 promoter luciferase reporter, 24 h; hit rate 2.4% among 320,000; Potency, µM (highest dose often 9.22 µM), most hits filed as activators; further: nearly all actives have a fitted effect of over 60% in size
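Readout is luciferase luminescence, reflecting NPC1 promoter activation in stably transfected Huh7 cells after 24 h compound exposure at 37 °C in reduced-serum medium with 10% FBS.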
ELG1 genotox = qHTS screen for small molecules that induce genotoxicity in human embryonic kidney (HEK293T) cells expressing luciferase-tagged ELG1 | HEK293T ELG1-luciferase reporter, luminescence, 16 h | Potency, µM (doses to about 46 µM), usual class: activators | hit rate 1.3% among 330,000 | AID 504466, 2011; further: nearly all actives have a fitted effect of over 60% in size
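Step 1: seed 2,000 HEK293T ELG1-luciferase cells per well. Step 2: add compound or DMSO, incubate 16 hr at 37 °C. Step 3: ONE-Glo, 30 min at room temperature, read luminescence.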
Luc counter = Counterscreen for Luciferase (Kinase-Glo TM) Inhibition; Luciferin 4-monooxygenase (Photuris pensylvanica), Q27757; Kinase-Glo luciferase, ATP luminescence, 8 min; Potency, µM (highest dose often 38.3 µM), hits mostly inhibitors; hit rate 0.28% among 200,000; AID 1379, 2008; further: nearly all actives have a fitted effect of over 60% in size
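Substrate mix (final 50 mM imidazole pH 7.2, 50 mM KCl, 7 mM MgCl2, 10 uM ATP, 0.01% Tween 20, 0.05% BSA) plus pin-tool compound, then Kinase-Glo detection mix; 8 min ambient, luminescence read.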
FLuc counter = qHTS profiling assay for firefly luciferase inhibitor/activator using purifed enzyme and Km concentrations of substrates (counterscreen for miR-21 project) | Luciferin 4-monooxygenase (Photinus pyralis), P08659 | purified FLuc, Km substrates, luminescence inhibition | Potency, µM (highest dose often 57.5 µM), usual class: inhibitors | hit rate 6.9% among 360,000; further: nearly all actives have a fitted effect of over 55% in size
Target sequence (P08659 whole entry, looked up): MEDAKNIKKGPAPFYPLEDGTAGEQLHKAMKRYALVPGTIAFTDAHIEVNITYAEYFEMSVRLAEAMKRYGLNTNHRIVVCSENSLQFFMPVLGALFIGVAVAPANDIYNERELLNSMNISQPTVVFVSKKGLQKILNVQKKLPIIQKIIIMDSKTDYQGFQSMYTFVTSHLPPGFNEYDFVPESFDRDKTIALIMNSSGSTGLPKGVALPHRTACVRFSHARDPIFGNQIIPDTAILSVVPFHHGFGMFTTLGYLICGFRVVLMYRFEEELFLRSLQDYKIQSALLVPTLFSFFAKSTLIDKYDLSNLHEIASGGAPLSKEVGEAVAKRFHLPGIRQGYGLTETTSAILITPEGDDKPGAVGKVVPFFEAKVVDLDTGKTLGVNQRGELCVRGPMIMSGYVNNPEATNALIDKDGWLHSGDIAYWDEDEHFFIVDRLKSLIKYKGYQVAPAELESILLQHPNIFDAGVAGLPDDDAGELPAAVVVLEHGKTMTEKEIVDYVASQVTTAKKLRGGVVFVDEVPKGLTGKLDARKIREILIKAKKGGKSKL
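Purified P. pyralis luciferase (10nM final) with 10uM D-luciferin and 10uM ATP (Km levels) in 50mM Tris acetate pH 7.5, 10mM Mg acetate, 0.01% Tween-20, 0.05% BSA; qHTS 6-point titration, ~60 µM downward; luminescence read.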
SMN2 splice enh = qHTS Assay for Enhancers of SMN2 Splice Variant Expression | hit rate 2.8% among 210,000 | HEK293 SMN2-luciferase splicing reporter, luminescence, 30-36 h | Potency, µM (series often up to 46.1 µM), hits mostly activators; further: nearly all actives have a fitted effect of over 55% in size
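qHTS luciferase splicing reporter: luminescence rises when SMN2 exon 7 is included in transfected HEK293 cells. Compound exposure lasted 30-36 h at 37C, with 4.5 mM final sodium butyrate as control, followed by a ONE-Glo read.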
A number is an active result; 0 = inactive; ? = inconclusive; - = no result given; ! = a repeat was not active; [ ] = remark or other dose. Sampled rows, rich in hits. Any-hit rate of the full collection: about 7.5%. The call rests on the fitted dose curve; in most records, active means well fitted curve in the direction sought with a large enough effect; inconclusive means small, poorly fitted or top-dose-only effect, or another doubt; inactive means no such curve, though single readings can be large; an effect the other way counts as inactive or inconclusive.

SMILES	Rab9 promoter act	NPC1 prom act	ELG1 genotox	Luc counter	FLuc counter	SMN2 splice enh
COc1ccccc1NC(=O)CCn1c(=O)c2cccn2c2ccccc21	0	0	0	-	0	-
O=C(N/N=C/c1ccc(N2CCOCC2)cc1)c1ccccn1	2.24µM	2.51µM	?	-	6.75µM	-
O=C(NCCCN1CCOCC1)c1cc2c(s1)CCCC2	0	0	0	0	0[2.3 µM]	0
COc1ccc(-c2nn(C)c3sc(C(=O)Nc4cc(OC)c(OC)c(OC)c4)cc23)cc1OC	-	-	-	-	8.5µM	?
O=C(NN=C1CCCCC1)Nc1ccccc1Cl	0	0	0	-	19µM	-
COc1cccc(-c2ccnc3c(-c4ccc(F)cc4)c(C)nn23)c1	-	-	-	-	8.49µM	0
CCOC(=O)C(CC)n1nc(C)c2c(C)n(-c3ccc(C)cc3)nc2c1=O (stereo not drawn)	-	-	-	-	0	0
O=C(c1ccccc1-c1nc(-c2ccc(Cl)cc2)no1)N1CCCC1	3.2µM	?	?	0	19µM	0
Cc1ccc(NC(=O)CSc2nc(=O)n(Cc3cccnc3)c3c2CCC3)cc1F	-	-	-	-	0	-
O=C(Nc1cc(C(F)(F)F)ccc1N1CCOCC1)C1Cc2ccccc2CN1C(=O)c1ccco1 (stereo not drawn)	0	0	0	0	0	0
COc1ccc2c(c1OC)C(Cc1ccccc1)N1CCc3cc4c(cc3C1=C2)OCO4 (stereo not drawn)	-	-	-	0	-	-
CN(C)CCNC(=O)c1ccc(Cc2nc3ccccc3[nH]2)cc1	-	-	-	0	-	-
COc1ccc(NCc2nc3ccccc3n2CCOc2ccccc2)cc1	?	?	21µM	0	13µM	?
CCn1cc(/C=C(\NC(=O)c2ccc(OC)c(OC)c2)C(=O)N2CCN(C)CC2)c2ccccc21	0	0	0	-	0	-
CC(NC(=O)COC(=O)c1cc2ccccc2cc1O)c1ccccc1 (stereo not drawn)	0	0	0	-	0	-
O=C(COc1ccccc1)Nc1ccc2c(c1)nc1n2CCSC1	3.98µM	?	?	0	21.3µM	0
CCCCn1nnc(NC(=O)c2ccc(-c3cccc(Cl)c3)o2)n1	0	0	0	0	?	0
O=C(NCC1CCCO1)c1cc(-c2ccc(Cl)cc2Cl)on1 (stereo not drawn)	2.8µM	3.5µM	?	0	3.4µM	25µM
CN(C)/C=C/C(=O)c1cnc(-c2ccc(Cl)cc2)s1	0.5µM	1µM	?	0	2.7µM	10µM
O=C(CNC(=O)c1cccs1)OCc1c(F)cccc1Cl	0	0	?	-	15.1µM	-
CC(=O)c1cc(C#N)c(N2CCCC2)nc1C	0	0	0	0	0	0
COc1cccc(NC(=O)Nc2cc(C)ccc2F)c1	0	0	0	0	23.9µM	0
NC1=NN=C(c2ccc3c(c2)OCCO3)CS1	0.56µM	1µM	0	?	5.4µM	2.5µM
O=C(NC1=NCCS1)c1sc2ccccc2c1Cl	1.12µM	1.26µM	2.91µM	0	2.13µM	12.6µM
Cc1cccc(NC(=S)NC(=O)c2ccc(-c3ccccc3)cc2)n1	2.24µM	2.82µM	?	-	10.7µM	-
SMILES	Rab9 promoter act	NPC1 prom act	ELG1 genotox	Luc counter	FLuc counter	SMN2 splice enh
Cc1ccc(C(=O)Oc2cc(-c3ccccc3)no2)cc1	0	0	0	0	0	0
Cc1cc(C)cc(OCC(=O)Nc2cccc(-c3nc4ccccc4[nH]3)c2)c1	-	-	-	-	11µM	0
C/C(=N/N=C(\C)c1ccccc1O)c1ccccc1O	0	?	?	-	?	-
O=C(CN1N=C(c2ccccc2)CCC1=O)NCCCN1CCc2ccccc2C1	0	0	0	0	0	0
Cc1ccc(-c2noc(CSc3nc(N)cc(N)n3)n2)cc1	2.2µM	2.8µM	0	0	15µM	?
CCc1ccc(CNC(=O)c2ccc3c(c2)nc2n3CCCCC2)cc1	-	-	-	-	13µM	-
O=C(Nc1nnc(S(=O)(=O)N2CCOCC2)s1)c1cccc(F)c1	?	?	0	-	15.1µM!	-
N#Cc1cccc(C(=O)OCC(=O)c2ccc3c(c2)NC(=O)CO3)c1	0	0	0	-	0	-
O=C(N/N=C/c1c[nH]c2ccc(Br)cc12)c1ccc2c(c1)OCO2	0	0	0	0	27µM	0
O=C(Cn1cnc2ccccc21)N1CCN(S(=O)(=O)c2ccccc2)CC1	0	0	0	0	0	0
CCSc1nc2sc3c(c2c(=O)n1-c1ccccc1)CCN(C(C)C)C3	0	0	0	-	0	-
Cc1cc(C)cc(OCC(=O)Nc2nc3c(s2)CC(C(C)(C)C)CC3)c1 (stereo not drawn)	-	-	-	-	12µM	-
CCCC(=O)N1CCN(c2nc3ccc(Br)cc3s2)CC1	?	0	0	-	21µM	-
CC[n+]1ccccc1/C=C/c1ccc(N(C)C)cc1	0	0	0	0	0	0
Cc1cc(C(=O)N/N=C2\CC(=O)c3ccccc32)c(C)n1-c1ccccc1	3.55µM	?	?	0	2.69µM	10µM
CSc1nc(N)nc2c1ncn2CC(=O)NCCCN1CCCC1=O	-	-	0	-	-	-
COc1ccc(OC)c(NCc2cccn2-c2nnc(N3CCCCC3)s2)c1	-	-	-	-	0	-
CC(Cn1cncn1)NC(=O)c1cc(COc2cccc(C(F)(F)F)c2)on1 (stereo not drawn)	0	0	0	-	0	-
CC(=O)Nc1nonc1NC(=O)c1ccc(F)cc1	0	0	0	0	0	0
O=c1[nH]c(-c2ccc(-c3cccc(Cl)c3)o2)nc2ccccc12	-	-	2.59µM	-	-	-
CCOC(=O)c1c(C)[nH]c(C(=O)N/N=C\c2ccccc2O)c1C	0	0	?	0	6.7µM	0
Cc1ccnc(NC(=O)Nc2cccc(F)c2)c1	1µM	1.6µM	0.92µM	0	0.95µM	3.5µM
COc1cc(/C=C2\SC(=S)N(NC(=O)c3ccc(O)cc3)C2=O)ccc1O	0	0	0	-	3.01µM	-
Fc1cccc(F)c1/C=N/Nc1ccccn1	?	0	0	0	?	?
COC(=O)C1=C(C(=O)OC)[C@@H]2N(C)c3ccccc3[C@@]23C[C@@H](CO)N(C(=O)c2ccco2)C3=N1	-	-	-	0[7.66 µM]	-	?
SMILES	Rab9 promoter act	NPC1 prom act	ELG1 genotox	Luc counter	FLuc counter	SMN2 splice enh
O=C(O)CNC(=O)/C=C/c1ccc(Cl)cc1Cl	0	0	0	0	24µM	0
COc1ccc(NC(=O)CSc2nnc(NC(=O)c3ccccc3C(=O)O)s2)cc1	0	0	0	0	27µM	-
Cc1ccc(Cc2c(C)nc3c(-c4ccccc4)c(C)[nH]n3c2=O)cc1	-	-	-	-	0	0
CCOc1ccc(NC(=O)c2ccc(N)cc2)cc1	?	?	?	0	9.5µM	?
C/C(=N\NC(=O)c1ccc(-c2ccccc2)cc1)c1cccc(N)c1	0	0	0	0	?	-
COc1ccc(Nc2nc3ccccc3n2C)cc1	3.2µM	2.5µM	0	-	15µM	-
O=C(NCCc1ccccc1F)N[C@@H](Cc1ccccc1)C(=O)O	0	0	0	-	0	-
Cc1nn(C)cc1CN(C)C(=O)c1cc(-c2ccccc2)nc2ccc(Br)cc12	0	0	0	0	21.3µM	0
CCCCn1c(N)c(N(CC(C)C)C(=O)C2CC(=O)N(Cc3ccccc3)C2)c(=O)[nH]c1=O (stereo not drawn)	0	0	0	-	0	-
Cn1c(NC(=O)/C=C/c2ccc(Cl)c(Cl)c2)cc(=O)n(C)c1=O	0	0	?	0	0	0
CCOC(=O)Cn1c(=O)n(CC2CCCO2)c2nc(-c3ccc(C)cc3)nc(C(N)=O)c21 (stereo not drawn)	-	-	-	-	0	-
Cc1nc(CSc2ccc(Cl)cc2)cc(NCc2ccccc2)n1	0	0	0	0	0	0
